# From PubChem BioAssay AID2314 (National Center for Advancing Translational Sciences (NCATS), 2010)
# Hit rate of the full screen: of about 300,000 compounds, about 37,000 (12%) were called active. This is one part of a sample in which actives are shown more often than they occur. A number with no mark means an inactive call. No stated cut-off is given here; in the data, active means max response mostly above about 13% (no sharp cut-off); inactive means mostly below about 14%.
# Assay: Cycloheximide Counterscreen for Small Molecule Inhibitors of Shiga Toxin; further: read at 38.3 µM for the half of the compounds with a filed dose; 0% is about no effect
# Settings: cell reporter, cycloheximide protein synthesis inhibition counterscreen; stronger effect = higher value
row,SMILES,max response
1,O=C(CCC(=O)Nc1ccccc1)N/N=C/c1ccccc1F,25.1% (active)
2,Cc1cccc(S(=O)(=O)CC(=O)Nc2nc(-c3ccccc3)cs2)c1,-5.29%
3,NC(=O)c1ccc(NC(=O)COC(=O)c2c3c(nc4ccccc24)/C(=C\c2ccc4c(c2)OCO4)CCC3)cc1,38.8% (active)
4,CCCc1c(C(=O)N/N=C(\C)CCc2ccc(OC)cc2)nnn1-c1nonc1N,11%
5,COc1cc(NS(=O)(=O)c2ccccc2)ccc1-n1nc(C)cc1C,-2.43%
6,Cc1ccc(N2CCN(/N=C/c3cccs3)CC2)cc1,7.5%
7,Cc1cc(C(F)(F)F)n2ncc(-c3ccccc3)c2n1,6.21%
8,Cc1ccc(Cc2nc(-c3cccc(C)c3)no2)cc1,31.8% (active)
9,O=C(/C=C/c1cn(-c2ccccc2)nc1-c1ccc2c(c1)OCCO2)NCCCN1CCOCC1,13.7%
10,O=C1Nc2ccccc2C12Nc1ccccc1S2 (centres undefined),33.2% (active)
11,O=C(NCc1ccccc1)C(c1ccco1)N(C(=O)c1csnn1)c1ccccc1F (centres undefined),-6.55%
12,COc1ccccc1OCCOc1ccc(/C=C2\C(=N)N3N=C(C)SC3=NC2=O)cc1,-1.22%
13,NC(=O)C1CC(=O)N(c2ccc(OCC(=O)NCc3ccccc3)cc2)C1 (centres undefined),-2.39%
14,O=C(N/N=C/c1ccoc1)c1ccc(Cl)cc1Cl,28.2% (active)
15,COc1ccc(C(=O)Nc2ccc(-n3nncc3C(C)(C)C)cc2)cc1,48% (active)
16,O=C(Nc1ccccc1-c1nc2ccccc2[nH]c1=O)c1cccs1,0.926%
17,O=C(O)C1=NN(c2c(F)c(F)cc(F)c2F)C(=O)CC1,-4.21%
18,Cc1oc2cc3oc(=O)ccc3cc2c1C,25.5% (active)
19,COc1ccc(Br)cc1C(=O)NC(=S)Nc1cc(-c2nc3ccccc3[nH]2)ccc1C,24.4%
20,NS(=O)(=O)c1ccc(CCNS(=O)(=O)c2cccc3cccnc23)cc1,-5.53%

row,SMILES,max response
1,COc1ccc(CC(=O)Nc2nc(-c3ccc(F)c(F)c3)cs2)cc1OC,-6.69%
2,Cc1cc(Cl)nc(NC(=O)Nc2cccc(Cl)c2)n1,19.5% (active)
3,COc1ccc2c(c1)CCc1cn3ncc(C#N)c3nc1-2,-3.03%
4,Cc1nc(COc2cc3oc(=O)cc(C)c3cc2Cl)cs1,5.56%
5,O=C(Nc1ccccc1)OCc1cc(-c2ccc(Cl)cc2)on1,-2.77%
6,Cc1ccc(C)c(S(=O)(=O)N2CCN(C(=O)Nc3ccccc3)CC2)c1,-1.4%
7,COc1ccc(OCC(=O)Nc2cc(C)c(Cl)cc2OC)c([N+](=O)[O-])c1,13.9% (active)
8,Oc1ccccc1C1=NN(c2ccccc2)C(c2ccccc2)C1 (centres undefined),49.1% (active)
9,CC(=O)N/C(=N/c1nc(C)cc(C)n1)Nc1ccc(F)cc1F,-4.27%
10,COc1cccc(NC(=O)CN(C)C(=O)c2ccccc2CCc2ccccc2)c1,-2.98%
11,CCOC(=O)N1CCN(C(=O)COCc2cc(-c3ccc4c(c3)OCO4)on2)CC1,9.44%
12,CCC(=O)c1cn(CCOc2ccccc2OC)c2ccccc12,3.68%
13,CCOc1cccc(NC(=O)Cn2nc(-c3ccc4c(c3)OCCO4)ccc2=O)c1,-1.26%
14,C/C(=C\c1ccccc1)C1NC(=O)c2c(sc3c2CCCC3)N1 (centres undefined),36.6% (active)
15,CC(CN1CCCCC1)c1ccccc1 (centres undefined),-3.13%
16,CC(C)Cn1c(N2CCN(C(=O)/C=C/c3ccccc3)CC2)nc2ccccc21,3.07%
17,Cc1cc(C)n(CC(O)CN(c2ccccc2)S(=O)(=O)c2ccc3ccccc3c2)n1 (centres undefined),-3.48%
18,CCn1cc(/C=C(\NC(=O)c2ccc(C)cc2)C(=O)NCCN2CCOCC2)c2ccccc21,-1.13%
19,CN(c1ccc(O)cc1)c1nc(-c2cccnc2)cs1,56.1% (active)
20,O=C(NC(=S)NC1CCCCC1)c1ccc(Cl)cc1,-1.68%

row,SMILES,max response
1,CC1=NN(c2ccc(Cl)c(C(=O)O)c2)C(=O)/C1=C/c1ccc(-c2ccccc2[N+](=O)[O-])o1,-3.39%
2,Cc1cc(-c2nc(C)c(-c3nnc(SCC(=O)Nc4ccccc4)n3C)s2)no1,-3.06%
3,COC(=O)CSc1nccc(-c2cccs2)n1,17%
4,c1ccc(CSc2ncnc3c2sc2nc(N4CCOCC4)c4c(c23)CCCC4)cc1,-3.72%
5,Cc1cc(OCCOc2cccc3cccnc23)c(C)cc1Cl,2.3%
6,Fc1ccc2[nH]c3c(N4CCSCC4)ncnc3c2c1,5.04%
7,COc1ccc2[nH]c(C(=O)N3CCN(C)CC3)c(C)c2c1,7.26%
8,COc1ccc(OC)c(NC(=O)c2ccc3c(c2)CCN3S(C)(=O)=O)c1,-0.802%
9,CN(C)CCCSc1ccccc1NC(=O)/C=C/c1ccccc1,5.31%
10,CSc1ncccc1C(=O)NCc1ccccc1Cl,2.57%
11,O=C1/C(=C\c2ccccc2Cl)SC(=S)N1CCC(=O)N1CCCc2ccccc21,-2.48%
12,Cc1ccc(S(=O)(=O)Cc2cc(-c3ccc(Cl)cc3)no2)cc1,0.779%
13,O=C(N/N=C/c1ccc([N+](=O)[O-])cc1)C(=O)N1CCCC1,-0.79%
14,O=C(c1cccnc1)N1CCN(S(=O)(=O)c2cccs2)CC1,-2.02%
15,Cc1ccc2cccc(S(=O)(=O)N3CCN(c4ccccc4F)CC3)c2n1,-1.96%
16,CCCC(C)c1nnc(NC(=O)C2CC(=O)N(c3ccc(OCC)cc3)C2)s1 (centres undefined),-2.49%
17,Cc1ccc(-n2ncc3c2CC(C)(C)CC3NC(=O)Cc2c(C)noc2C)cc1 (centres undefined),1.83%
18,Cc1ccc(NC(=S)NCCc2ccc(Cl)cc2)c(C)c1,13.7% (active)
19,CCCCNC(=O)c1ccccc1NC(=O)C1=C(C)OCCS1,1.86%
